Peg3 promoter – Peg3 promoter activity inhibition; HeLa PEG-Prom luciferase reporter, luminescence, overnight; inhibition, % at 20 µM; 1.7% of 360,000 active; AID 588405;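 active means inhibition of at least 50% at 20 µM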
Shn3 3UTR inh – inhibitors of Schnurri-3 3'UTR reporter in osteoblasts; Clone20 osteoblast Shn3 3'UTR firefly luciferase, 24 h; inhibition, % at 12.5 µM; 0.52% of 360,000 active;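 active means mean inhibition of at least 75% with every replicate also reaching 75%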;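 further: 0% = median of neutral control wells and 100% = pilot-screen positive control compound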
EBV LMP1 NFkB – inhibitors of Epstein-Barr LMP1-induced NF-kappaB reporter. LMP1-induced NF-kappaB luciferase reporter cells, luminescence. inhibition, % at 12.5 µM. 0.69% of 350,000 active. AID 504558; in the data active means inhibition above about 41%;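 further: 0% = neutral control wells and 100% = reference inhibitor control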
HIF-2a inh – inhibitors of HIF-2a | inhibition, % at 18.8 µM | 0.72% of 360,000 active | AID 624352 | 786-0 RCC cells HIF-2a reporter, luciferase luminescence, overnight;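 active means inhibition of the luminescence signal of 40% or more relative to plate controls, in a single-dose primary screen at 18.75 µM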
TRPM1 prom inh – inhibitors of MITF-driven TRPM1 promoter in melanoma cells; SK-MEL-5 TRPM1 promoter luciferase, 24 h; inhibition, % at 12.5 µM; 0.83% of 330,000 active;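 active means mean inhibition across replicates of 60% or more, whatever share of single replicates reaches that level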
PAX8 reporter – inhibitors of PAX8 transcriptional activity in RMG-I cells; RMG-I TPO-luciferase reporter, SteadyGlo, 24 h; inhibition, % at 12.6 µM; 1.2% of 360,000 active; AID 652154;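 active means mean replicate inhibition at least 60% with every replicate also reaching 60%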;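 further: luciferase light reporting Pax8 driven TPO promoter activity; plate controls were median of neutral control wells for no effect and mitoxantrone controls for full effect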
Numbers without * were called inactive; nt = no result given. Rows were chosen to be rich in hits. Some 2.8% of all compounds tested hit in one or more screens of this group.

SMILES	Peg3 promoter	Shn3 3UTR inh	EBV LMP1 NFkB	HIF-2a inh	TRPM1 prom inh	PAX8 reporter
O=[N+]([O-])c1cc(-c2csc(NCCc3nc4cc(Cl)c(N5CCCCC5)cc4n3CCCO)n2)ccc1Cl	-4.0	-6.3	-25.2	19.5	-11.3	14.3
O=C(Cc1ccc([N+](=O)[O-])cc1)N1CCN=C1SCc1ccccc1	0.9	6.7	6.5	11.4	7.5	11.4
O=C1ON=C(c2ccccc2)/C1=C/c1ccc(OS(=O)(=O)c2ccccc2)cc1	5.2	-29.5	1.8	-21.4	-9.3	107.9*
CO[C@H]1CN(C)C(=O)c2cc(NC(=O)c3cnccn3)ccc2OC[C@@H](C)N(CCc2ccccc2)C[C@@H]1C	nt	nt	nt	nt	nt	7.5
CCn1c(/C=C/c2c[nH]c3ccccc23)nc2ccccc2c1=O	-306.4	-10.5	-75.7	-274.5	-112.8	-92.3
Cc1ccccc1NC(=O)CN1C(=O)NC2(CCc3ccccc32)C1=O (centres undefined)	3.0	-9.4	4.0	4.2	-10.2	5.0
CCOC(=O)N1CCN(Cc2cc(Cl)c3cccnc3c2O)CC1	nt	nt	nt	nt	nt	78.2*
CSc1cc(-c2ccc(Cl)cc2)n(Cc2ccccc2)c(=O)c1C#N	54.2*	40.4	-12.9	11.3	9.5	nt
C[C@@H]1CCCCO[C@@H](CN(C)S(=O)(=O)c2ccc(Cl)cc2)[C@H](C)CN([C@H](C)CO)C(=O)c2cc(N(C)C)ccc2O1	nt	nt	nt	nt	nt	33.2
CCOC(=O)c1csc(NC(=O)CCS(=O)(=O)c2ccc(Cl)cc2)n1	-13.6	8.4	9.6	0.8	nt	84.0*
C[C@@H]1CN([C@@H](C)CO)C(=O)Cc2cc(NC(=O)Cn3cnnn3)ccc2O[C@H]1CN(C)Cc1ccccc1	nt	nt	nt	nt	nt	-12.9
Nc1ccc(C=C2C=Cc3ccccc32)cc1	-246.3	-5.8	-11.3	-120.3	-15.2	-174.0
COc1ccccc1NC(=O)N[C@H]1CC[C@@H](CCn2cc(-c3ccccc3)nn2)O[C@@H]1CO	nt	nt	nt	nt	nt	20.6
C[C@@H]1CCCCO[C@@H](CN(C)S(=O)(=O)c2cccs2)[C@@H](C)CN([C@H](C)CO)C(=O)c2cc(NC(=O)Nc3ccc(C(F)(F)F)cc3)ccc2O1	nt	nt	nt	nt	nt	14.3
COc1ccc(-c2sc3cc4c(cc3c2-c2ccc(OCCN3CCCCC3)cc2)OCO4)cc1	89.7*	20.1	-19.5	10.8	18.6	nt
O=C(C[C@@H]1CC[C@@H](NS(=O)(=O)c2ccc(F)cc2)[C@@H](CO)O1)NCc1ccc(Cl)c(Cl)c1	nt	nt	nt	nt	nt	13.7
Cc1cc(=O)oc2c(C)c(OCC(=O)N(C)C)ccc12	-6.0	5.7	41.6*	9.0	0.4	nt
Cc1ccc(NS(=O)(=O)c2ccc(NC(=O)C(C)Sc3ccc(Cl)cc3)cc2)c(C)c1 (centres undefined)	24.8	37.4	60.5*	21.0	10.5	9.3
CCC(=O)N1[C@H](CO)[C@H](c2ccc(C3=CCCC3)cc2)[C@@H]1CNC(=O)CN(C)C	nt	nt	nt	nt	nt	-8.9
COC(=O)CNc1nc(C2CC2)nc2c1nnn2Cc1ccccc1Cl	22.8	-0.9	15.3	-1.7	11.0	nt
COc1ccc(NC(=O)N(C)C[C@H]2Oc3ccc(NC(=O)Nc4c(C)noc4C)cc3CC(=O)N([C@@H](C)CO)C[C@H]2C)cc1	nt	nt	nt	nt	nt	-8.6
C=CCNC(=O)[C@H]1[C@@H]2C(=O)O[C@@H](c3ccccc3)[C@@H](c3ccccc3)N2[C@@H](c2ccc(OCCO)cc2)[C@]12C(=O)N(C(=O)OCCOC)c1ccc(C#Cc3ccc(OC)cc3)cc12	nt	nt	nt	nt	nt	26.5
CCNc1ccc(Br)cc(C(=O)/C=C/c2ccc(Cl)cc2Cl)c1=O	22.9	-11.1	48.6*	-1.2	27.0	nt
Cc1ccc2nc(-c3ccc(NC(=S)NCC(C)(C)CN(C)C)cc3)sc2c1	60.5*	-15.6	-109.1	-210.9	-12.5	-117.4
O=S(=O)(Nc1cccc(-c2cn3cccnc3n2)c1)c1ccc(F)cc1	18.0	-0.6	0.3	18.6	9.3	77.1*
SMILES	Peg3 promoter	Shn3 3UTR inh	EBV LMP1 NFkB	HIF-2a inh	TRPM1 prom inh	PAX8 reporter
C=CCNC(=O)[C@H]1[C@@H]2C(=O)O[C@@H](c3ccccc3)[C@@H](c3ccccc3)N2[C@@H](c2ccccc2OCCO)[C@]12C(=O)Nc1ccc(C#CC3(O)CCCCCC3)cc12	nt	nt	nt	nt	nt	99.1*
C[C@@H]1CCCCO[C@@H](CN(C)C(=O)Nc2ccc(C(F)(F)F)cc2)[C@H](C)CN([C@@H](C)CO)C(=O)c2cc(NC(=O)c3ccncc3)ccc2O1	nt	nt	nt	nt	nt	28.2
COCCCNC(=O)[C@H](CSCc1ccccc1)N1Cc2ccccc2C1=O	-23.9	16.3	1.0	-7.6	5.6	26.8
O=C(Nc1ccccc1)N[C@H]1CC[C@H](CCNS(=O)(=O)c2cccc(F)c2)O[C@@H]1CO	nt	nt	nt	nt	nt	23.4
CC(C)CCNC(=O)C(c1ccc(O)cc1)N(Cc1cccs1)C(=O)C1COc2ccccc2O1 (centres undefined)	51.2*	-1.2	4.7	-7.7	-4.8	44.5
CO[C@@H]1CN(C)C(=O)c2cc(NC(=O)c3ccccc3F)ccc2OC[C@@H](C)NC[C@@H]1C	nt	nt	nt	nt	nt	-9.7
CC1COCC(C)N1C1=C(Cl)C(=O)c2ccccc2C1=O (centres undefined)	99.8*	95.9*	32.7	-2.0	96.5*	8.5
CO[C@H]1CN(C)C(=O)c2cc(NS(=O)(=O)c3cccc(F)c3)ccc2OC[C@H](C)N(C(=O)Cc2cccnc2)C[C@H]1C	nt	nt	nt	nt	nt	-2.9
CCC(=O)Nc1ccc(N2CCN(C(=O)c3cccs3)CC2)cc1	-2.1	13.5	15.9	13.8	20.7	26.2
C=CCNC(=O)[C@@H]1[C@H]2C(=O)O[C@H](c3ccccc3)[C@H](c3ccccc3)N2[C@H](c2ccccc2OCCO)[C@@]12C(=O)N(C(=O)OCCOC)c1ccc(C#CC3(O)CCCCCC3)cc12	nt	nt	nt	nt	nt	71.4*
C[C@@H]1CN([C@H](C)CO)C(=O)c2cc(NS(=O)(=O)c3ccccc3)ccc2O[C@@H](C)CCCCO[C@@H]1CN(C)Cc1ccc(C(F)(F)F)cc1	nt	nt	nt	nt	nt	101.7*
O=C(C1=C[C@@H](c2ccc(Br)cc2)C[C@@H](OCCCCO)O1)N1CCCCCCC1	nt	nt	nt	nt	nt	2.5
C[C@@H]1CN([C@@H](C)CO)C(=O)c2cc(NS(C)(=O)=O)ccc2O[C@@H](C)CCCCO[C@H]1CN(C)Cc1ccc(C(F)(F)F)cc1	nt	nt	nt	nt	nt	-25.6
COc1ccc(CN2[C@H](CO)[C@H]3c4ccccc4NC[C@H]32)cc1	nt	nt	nt	nt	nt	95.7*
Cc1ccc(S(=O)(=O)N(C)C[C@@H]2Oc3ccc(NC(=O)CCCCCC(=O)Nc4ccccc4N)cc3CC(=O)N([C@H](C)CO)C[C@H]2C)cc1	nt	nt	nt	nt	nt	-41.3
CC(=O)c1ccc(NC(=O)c2ccc(C)c(S(=O)(=O)N3CCOCC3)c2)cc1	-24.7	-4.8	-5.3	-19.7	-2.7	-9.3
CCCCNC(=O)C(Sc1ccccc1)c1ccccc1 (centres undefined)	4.4	-3.8	2.9	14.9	-7.6	144.8*
COc1ccc(/C=C/c2cc(C(=O)O)c3ccccc3n2)cc1	30.4	50.7	80.0*	22.1	46.5	8.7

Assay outcomes: PubChem BioAssay, several laboratories
